Shown are actives, neighbours in structure and some others; about 2.2% of the full set was active somewhere.
Ba/F3 V617F tox – reduced viability of JAK2V617F-dependent Ba/F3 cells, primary screen, JAK2V617F inhibitor project, cell-based, Ba/F3 EpoR-JAK2V617F, luminescence | 1.1% of 220,000 active | AID 1446, 2008 | inhibition, % at 5.6 µM | ATP luminescence;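 active = inhibition above the campaign mean plus 3 SD over all tested compounds, cut at about 24% in these data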;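 also: cytokine-independent growth of Ba/F3 cells driven by EpoR plus mutant JAK2; 0% = DMSO-treated cells and 100% = JAK inhibitor I control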
IEC-6 tox – cytotoxicity in IEC-6 intestinal epithelial cells, primary screen, cytotoxicity control for KLF5 inhibitor project, cell-based, luminescence | IEC-6 cytotoxicity, luminescence viability | inhibition, % at 5 µM | 0.78% of 290,000 active | AID 1825, 2009;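 also: 0% = plate median of test compound wells and 100% = cytotoxic reference compound wells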
BaF3 tox – parental Ba/F3 cell viability inhibition, counter-screen for JAK2V617F inhibitor project, murine pro-B, CellTiter-Glo luminescence; CellTiter-Glo ATP luminescence; inhibition, % at 5.6 µM; 1.1% of 220,000 active; AID 1486, 2009;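 active = inhibition above a per-campaign cutoff, the mean inhibition of all tested compounds plus 3 SD, cut at about 27% in these data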;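 also: 0% = DMSO wells and 100% = JAK Inhibitor I control wells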
aSyn 5UTR inh – MLPCN primary screen, SNCA 5' untranslated region; inhibition, % (tested at 7.5 µM); AID 1813, 2009; alpha-synuclein 5'UTR reporter, inhibitor activity; 0.82% of 300,000 active; in the data active = inhibition above about 60%;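 also: H4 neuroglioblastoma cells stably carrying SNCA 5'UTR luciferase fusion; 0% = DMSO wells and 100% = positive control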
KLF5 inhibitor – KLF5 expression inhibitors, primary screen, DLD-1 cells, luminescence; inhibition, % at 5 µM; AID 1700, 2009; DLD-1 KLF5 promoter-luciferase reporter; 0.23% of 290,000 active;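 active = inhibition above a per-plate limit of that plate's mean compound inhibition plus 3 SD, cut at about 60% in these data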;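 also: 0% = DMSO wells and 100% = LY294002 at 200 µM; higher means less KLF5 promoter-driven luciferase light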
APP transl inh – inhibitors of APP translation via 5'UTR reporter, primary screen, APP 5'UTR luciferase, SH-SY5Y cells. SH-SY5Y APP 5'UTR-luciferase reporter, luminescence. inhibition, % at 2 µM. 0.82% of 190,000 active;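 active = inhibition above a set limit, derived from the sample mean plus 3 SD, cut at about 45% in these data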
IEC-6 cytotox cf – cytotoxic compounds in IEC-6 epithelial cells, confirmation, cytotoxicity control, cell-based, luminescence; 63% of 1,900 active; inhibition, % at 5 µM; shares compounds with IEC-6 tox; AID 1907, 2009; IEC-6 rat intestinal epithelial viability;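 also: 0% = vehicle and 100% = reference cytotoxic drug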
* = called active by the depositor; nt = no result given. Rule as the data show it, unless noted: active = inhibition above about 22%; inactive = the rest.

SMILES | Ba/F3 V617F tox | IEC-6 tox | BaF3 tox | aSyn 5UTR inh | KLF5 inhibitor | APP transl inh | IEC-6 cytotox cf
COc1ccc(N2CCCC2)c(NC(=O)c2ccc([N+](=O)[O-])o2)c1 | nt | 32.7* | nt | -70.2 | -11.1 | nt | 12.5
O=C(NCc1cccnc1)c1ccc(S(=O)(=O)N2CCCCC2)cc1 | -1.1 | -3.6 | 4.5 | 20.3 | 0.5 | 17.8 | nt
CCOc1ccc(Cn2cc(F)c(=O)[nH]c2=O)cc1 | -1.8 | 0.2 | 0.3 | 16.2 | 6.8 | nt | nt
Cc1[nH]c2ccccc2c1/C=N/Nc1nc(Nc2ccccc2)nc(N2CCOCC2)n1 | 31.7* | 76.1* | 41.3* | 7.2 | -36.4 | 20.0 | 93.4*
CCCn1c(CN2CCN(C(=O)OCC)CC2)nc2cc(NC(C)=O)ccc21 | nt | -2.0 | nt | 0.1 | -21.2 | nt | nt
Cc1ccc(-c2csc3ncnc(Sc4nnc(CN5CCCCCC5=O)o4)c23)cc1 | 2.2 | 36.1* | -3.5 | -44.4 | -11.2 | 26.1 | 30.4*
CCCc1nnc(NC(=O)c2nc(S(=O)(=O)Cc3ccc(C)cc3)ncc2Cl)s1 | nt | 7.5 | nt | -9.4 | -6.8 | nt | nt
CC(=O)NC1=NN(C(C)=O)C(C)(c2ccco2)S1 (centres undefined) | -0.5 | -1.8 | 7.8 | 16.7 | 12.5 | 3.0 | nt
CC(Oc1cccc2ccccc12)C(=O)N/N=C/c1cccnc1 (centres undefined) | nt | 4.6 | nt | 11.6 | -24.1 | nt | nt
COc1ccccc1-c1nnc(NC(=O)c2ccc(S(=O)(=O)N3CCCC3)cc2)o1 | nt | 22.4* | nt | 11.9 | 19.7 | nt | 5.1
O=[N+]([O-])c1c(Nc2cccc(O)c2)cc(Cl)c2nonc12 | nt | 99.5* | nt | 25.0 | 4.1 | nt | 29.0*
CCOc1cc(N2CCOCC2)c(OCC)cc1NC(=O)COc1ncnc2ccccc12 | -0.1 | 1.9 | 3.2 | 23.7 | -33.9 | 16.9 | nt
NNC(=O)c1cc(-c2cccs2)nc2ccccc12 | 3.6 | 31.8* | 4.1 | -1.7 | 26.5 | nt | 2.8
COc1cccc(CNC(=O)c2cc3oc4ccccc4c3n2C)c1OC | -1.9 | -0.2 | 0.6 | 5.0 | 1.5 | -7.8 | nt
O=C(c1ccc(CS(=O)c2ccccc2Cl)o1)N1CCN(c2ccccc2)CC1 (centres undefined) | nt | 80.0* | nt | 110.1* | 53.0 | nt | 56.6*
COc1ccc(NC(=O)c2cccnc2)c([N+](=O)[O-])c1 | 66.4* | 46.4* | 60.4* | -7.5 | 18.3 | 21.2 | 30.1*
CC1=CC(C)(C)N2C(=O)C3(SCC(=O)N3c3ccc(O)cc3)c3cc(C)cc1c32 (centres undefined) | -2.4 | -3.4 | 2.8 | 5.1 | -13.7 | 2.8 | nt
CNC(=O)NC(=O)CSc1nc2sccc2c(=O)n1-c1ccccc1 | nt | -4.7 | nt | 19.6 | -6.5 | nt | nt
CCOC(=O)N=Nc1c2ccccc2c2nc3no[nH]c3nc12 | 3.6 | 100.5* | 14.2 | 118.7* | 1.4 | 93.8* | 102.1*
CC(C)(C)C(=O)N1CCN(c2ccc(NC(=O)c3ccc([N+](=O)[O-])o3)cc2)CC1 | nt | 100.9* | nt | 28.7 | 47.1 | nt | 58.5*
CCN(CCCNC(=O)CNC(=O)c1nn(-c2ccc(OC)cc2)c(=O)c2ccccc12)c1cccc(C)c1 | nt | 5.7 | nt | 14.6 | 3.3 | nt | nt
CC(=O)Nc1ccc(NC2=CC(=O)c3ccccc3C2=O)cc1 | nt | 97.0* | nt | -46.0 | -129.5 | nt | -1.1
Cn1c(CNC(=O)c2ccco2)nnc1SCCOc1ccccc1 | nt | -0.2 | nt | -10.8 | -10.1 | nt | nt
Cc1ccccc1C=Nc1ccccc1C(N)=O | 2.1 | 23.4* | 18.1 | -15.4 | 23.1 | -6.1 | 7.9
COc1cc(NC(=O)C2CC(c3ccccc3Cl)=NO2)cc(OC)c1OC (centres undefined) | nt | 6.8 | nt | 4.2 | -19.4 | nt | nt
SMILES | Ba/F3 V617F tox | IEC-6 tox | BaF3 tox | aSyn 5UTR inh | KLF5 inhibitor | APP transl inh | IEC-6 cytotox cf
Cc1ccc(NC(=S)NNC(=O)c2ccccc2OC(F)F)cc1 | 25.5* | 28.0* | 41.4* | -86.7 | 0.0 | -13.7 | 11.2
CCC(C)(C)c1ccc(Oc2cccc(C(=O)O)c2)cc1 | -1.5 | -0.3 | -3.6 | -94.6 | -172.9 | nt | nt
CCCN(CC(=O)Nc1ccc(F)c(F)c1F)CC(=O)Nc1c(Cl)cccc1Cl | -0.2 | 59.1* | 4.9 | 15.4 | -3.2 | -2.6 | 37.7*
CCCCCN(C(=O)CCC(=O)OCC(=O)N1CCCC(C)C1)c1c(N)n(CCCC)c(=O)[nH]c1=O (centres undefined) | nt | 0.7 | nt | 3.5 | -30.0 | nt | nt
Cc1cc(Cl)n2c(nc3ccccc32)c1C#N | 75.6* | 77.1* | 29.1* | 88.7* | 17.4 | 90.0* | 37.4*
COc1cc(/C=C/c2nc3ccccc3c(=O)[nH]2)cc(OC)c1OC | nt | 60.6* | nt | -83.8 | 32.1 | nt | 70.7*
Cc1ccc(S(=O)(=O)N(C)C)cc1NC(=S)Nc1cccc2ccccc12 | nt | 61.7* | nt | 19.3 | -8.9 | nt | 3.8
Cc1ccc(C)c(NC(=S)N2CCC(NC(=O)C3CCCCC3)CC2)c1 | nt | -1.5 | nt | 9.2 | 1.2 | nt | nt
CCn1c(=O)cc(OCC(=O)N2CCN(c3ccc(F)cc3)CC2)c2ccccc21 | 0.1 | 9.1 | 4.0 | -1.5 | -31.5 | 4.8 | nt
COc1cccc(NC(=O)c2nc(S(C)(=O)=O)ncc2Cl)c1 | nt | 100.4* | nt | -25.8 | 29.8 | nt | 17.3
CC(=O)N(C1=C(N2CCOCC2)C(=O)c2ccccc2C1=O)c1ccc(C(=O)O)cc1 | 4.1 | -3.6 | -0.5 | 25.9 | -9.8 | nt | nt
CCn1ncc(C2=NOC(C(=O)NCc3ccc(Cl)cc3)C2)c1C (centres undefined) | 20.7 | 83.1* | 11.4 | 0.7 | 54.3 | 49.1* | 51.1*
COc1ccc(NS(=O)(=O)c2cc(Br)cc3c2N(C(C)=O)CC3)cc1 | nt | 38.0* | nt | -29.9 | 30.5 | nt | 33.5*
CCCOc1ccc(S(=O)(=O)n2cc(F)c(=O)[nH]c2=O)cc1 | nt | 43.7* | nt | -4.9 | -4.7 | nt | 6.6
CCn1c(SCC(=O)c2ccccc2)nc2ccccc2c1=O | 2.9 | 61.2* | 7.4 | -20.7 | -8.2 | 1.9 | 36.6*
O=C(O)c1ccc(Nc2cc(Cl)c3nonc3c2[N+](=O)[O-])cc1 | -5.7 | 1.6 | -0.3 | -37.0 | -15.1 | -1.6 | nt
Nc1nc2ccccc2n1/N=C/c1cccnc1 | -3.6 | 2.5 | 1.6 | -38.4 | 0.5 | -18.1 | nt
CN(C)CC(CCC(CN(C)C)C(O)(c1ccccc1)c1ccccc1)C(O)(c1ccccc1)c1ccccc1 (centres undefined) | nt | 44.8* | nt | 101.2* | 1.8 | nt | 42.1*
COc1cccc(NC(=O)c2nc(SC)ncc2Cl)c1 | nt | 9.9 | nt | -20.1 | -12.2 | nt | nt
O=C(O)CCCCCCCCc1cn(Cc2ccc(C(=O)c3ccccc3)cc2)nn1 | nt | 71.9* | nt | -35.0 | -27.5 | nt | 24.4*
O=C(C1=NN[C@@H]2C(=O)N(c3ccccc3C(F)(F)F)C(=O)[C@H]12)c1ccc2ccccc2n1 | 75.8* | 70.6* | 54.1* | -29.0 | 1.2 | -14.0 | 2.8
CCCOc1ccc(C(=O)NNC(=S)NC(=O)c2ccccc2)cc1 | nt | 36.8* | nt | 79.6* | 19.4 | nt | 17.8
Cc1ccc(CSc2nnc(SCC(=O)N/N=C/C=C/c3ccco3)s2)cc1 | -0.9 | -0.3 | 8.2 | 52.4 | 11.8 | 21.5 | nt
CSCCOC(=O)c1[nH]c2c(c1C)C(=O)CC(c1ccco1)C2 (centres undefined) | 72.1* | 73.5* | 72.5* | 33.3 | 58.8 | 94.9* | 48.3*
ClC(Cl)(Cl)c1nc2ccccc2n2nncc12 | nt | 82.5* | nt | 28.7 | 31.4 | nt | 31.1*
Cc1c(CCC(=O)NCCCC(=O)O)c(=O)oc2cc3oc4c(c3cc12)CCCC4 | nt | 2.0 | nt | 44.1 | -16.4 | nt | nt
